Cycloheximide cs: counter-screen hit for Shiga toxin inhibitors, cycloheximide. cell reporter, cycloheximide protein synthesis inhibition counterscreen. AID 2314. max response, %. 12% of 300,000 active; in the data active = max response mostly above about 13%, no sharp cut-off; inactive = mostly below about 14%; note: read at 38.3 µM for the half of the compounds with a filed dose
Shiga inhibitor: inhibitors of Shiga toxin in Vero cells | Vero cells, Shiga toxin protein synthesis inhibition reporter | inhibition, % at 38.7 µM | 9.2% of 290,000 active; in the data active = inhibition mostly above about 28%, no sharp cut-off; inactive = mostly below about 43%
Pf growth 96h: P. falciparum growth inhibition at 96 hour, primary screen for plastid delayed-death inhibitors; P. falciparum luciferase reporter growth, 96 h; Potency, µM (doses to about 28.7 µM), actives largely listed as inhibitors; 6.9% of 320,000 active
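Two parasite generations (96 h, 37 C, 5% CO2) of compound exposure in infected erythrocytes (0.05% parasitemia, 2% hematocrit). Luciferase-reporter P. falciparum; decreased luminescence indicates inhibited growth, aimed at apicoplast-acting delayed death.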
SARS PLpro yeast: inhibitors of SARS-CoV papain-like protease in yeast; S. cerevisiae expressing SARS-CoV PLpro, growth rescue; Potency, µM (highest dose often 32.9 µM), most hits filed as activators; 0.19% of 330,000 active; AID 485353; calls by dose curve; note: nearly all actives have a fitted effect of over 55% in size
AMA1 RON2 block: AMA1-RON2 (P. falciparum) interaction inhibition; AlphaScreen AMA1-biotinylated RON2 peptide binding; Potency, µM (series often up to 58.2 µM), most hits filed as inhibitors; 0.2% of 360,000 active; AID 720542; note: nearly all actives have a fitted effect of over 45% in size
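AMA1 (3D7) with his tag at 25 nM final met compounds first, then biotinylated RON2 peptide at 25 nM; detection used donor plus acceptor beads, 10 µg/mL apiece, read by AlphaScreen after 30 min at room temperature.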
Pf growth 48h: P. falciparum growth inhibition at 48 hours (one generation) | P. falciparum luciferase growth in erythrocytes, 48 h | Potency, µM (titrated, usually from 28.7 µM), most hits filed as inhibitors | 5.9% of 310,000 active
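Luciferase-expressing parasites in RBCs, 2% Hct / 0.1% parasitemia final; RPMI 1640 + 0.5% Albumax; 37 C, 5% CO2, one generation; luminescence read-out, lower signal = inhibition.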
Of the large screens only hits and unclear results are named; the others gave an inactive call. Sampled rows, rich in hits. Any-hit rate of the full collection: about 19%. Unless noted, calls come from the whole dose curve; as a rule, active = well fitted curve in the direction sought with a large enough effect; inconclusive = small, poorly fitted or top-dose-only effect, or another doubt; inactive = no such curve, though single readings can be large; an effect the other way counts as inactive or inconclusive.

O=[N+]([O-])c1ccc(COc2ccccc2CN2CCCCC2)cc1	none (no result: Cycloheximide cs, Shiga inhibitor, Pf growth 96h, SARS PLpro yeast, Pf growth 48h)
c1csc(C2C3=C(Nc4ncnn42)c2ccccc2OC3)c1 (stereo not drawn)	Pf growth 96h 13.1µM, Pf growth 48h inconclusive
CN1CCN(S(=O)(=O)c2ccc(NC(=O)Nc3cccc(Cl)c3)cc2)CC1	Cycloheximide cs 16, Pf growth 48h 2.9µM
Nc1nc(N)nc(COc2ccccc2)n1	Cycloheximide cs 42, Shiga inhibitor 96
Cc1nn(-c2ccc(NC(=O)c3ccncc3)cc2)c(C)c1Cl	none
CCOc1ccc(NC(=O)COc2ccccc2)c([N+](=O)[O-])c1	Cycloheximide cs 28, Shiga inhibitor 82, AMA1 RON2 block inconclusive
O=C(COC(=O)c1cccnc1)Nc1ccccc1	Pf growth 96h inconclusive, Pf growth 48h inconclusive
CC(=O)NNc1ncnc2c1cnn2-c1ccccc1	Pf growth 96h inconclusive, Pf growth 48h inconclusive
COCCn1c(SCC(=O)NCc2ccccc2)nnc1-c1ccco1	Pf growth 96h inconclusive
COC(=O)CNC(c1ccccc1)c1cc(C)ccc1NC(=O)CNC(=O)OCc1ccccc1 (stereo not drawn)	Pf growth 48h 13µM (no result: Pf growth 96h)
Cc1ccc(CN(C(=O)c2cc3ccccc3oc2=O)C2CCS(=O)(=O)C2)cc1 (stereo not drawn)	Cycloheximide cs 39, Shiga inhibitor 73
Cc1ccc(Nc2nc(C(=O)NCC3CCCO3)cs2)cc1 (stereo not drawn)	Cycloheximide cs 24, Shiga inhibitor 51
CCC(Oc1ccccc1C)C(=O)N1CCCN(C)CC1 (stereo not drawn)	none
C[C@H]1CN([C@@H](C)CO)C(=O)CCCn2nncc2CO[C@H]1CN(C)C(=O)Cc1ccccc1	none (no result: Cycloheximide cs, Shiga inhibitor, Pf growth 96h, SARS PLpro yeast, Pf growth 48h)
O=C(Nc1cccc(Cl)c1)c1cnc[nH]1	Cycloheximide cs 54.5, Shiga inhibitor 74.7
COC(=O)C1=C(NC(=O)c2ccccc2C)CCS1	none
O=C(NC1CCSc2ccccc21)c1ccccc1Cl (stereo not drawn)	Cycloheximide cs 39, Shiga inhibitor 37
Cc1cccc(C(=O)NC2CCCCCCC2)c1	Cycloheximide cs 45.2, Shiga inhibitor 78.4 (no result: Pf growth 48h)
CNC(=O)c1ccc(-c2ccc(OC)cc2)s1	Cycloheximide cs 26, Shiga inhibitor 78
CCCc1cc(-c2nc(-c3ccc(Br)cc3)cs2)ccn1	Cycloheximide cs 21.9
CCc1ccc(CCC(=O)Nc2ccc(C(=O)O)cc2)o1	Pf growth 96h inconclusive
CC(C)(C)NC(=O)CCN(/N=C/c1ccncc1)C1=NS(=O)(=O)c2ccccc21	Pf growth 48h inconclusive
Cc1ccc2nc(C)cc(C(=O)N3CCCC(CO)(Cc4ccccc4C)C3)c2c1 (stereo not drawn)	Pf growth 96h inconclusive, Pf growth 48h inconclusive
COc1ccccc1C(=O)Nc1nnc(-c2ccco2)s1	Cycloheximide cs 42, Shiga inhibitor 133 (no result: Pf growth 96h)
CC1CCN(Cc2cc(=O)oc3ccc4ccccc4c23)CC1	Pf growth 96h 8.3µM, Pf growth 48h 7.4µM
O=S1(=O)C=C(SCCN2CCCCC2)c2ccccc21	Cycloheximide cs 26, Shiga inhibitor 37
O=C(O)c1ccccc1-c1nc2ccccc2[nH]1	Pf growth 96h inconclusive
Cc1[nH]c2ccccc2c1/C=N/Nc1nc(Nc2ccc(F)cc2)nc(N2CCOCC2)n1	Pf growth 96h 2.6µM, Pf growth 48h 4.1µM
C=CCn1c(=O)c2ccc(C(=O)NCc3ccccc3)cc2n(Cc2ccc(C)cc2)c1=O	Pf growth 96h 2.3µM
CCOc1cc(/C=N/Nc2nn3cnnc3c3ccccc23)ccc1O	Cycloheximide cs 12, Pf growth 48h inconclusive
COc1cc(/C=N/NC(=O)c2cccc([N+](=O)[O-])c2)ccc1OCc1ccc(C)cc1	Cycloheximide cs 22, Shiga inhibitor 62
O=C(Nc1ccccc1)c1ccc(-c2ccc(F)cc2)s1	Cycloheximide cs 36, Shiga inhibitor 88
Cc1nc(/C(N)=N/OC(=O)c2ccccc2Cl)c(C(F)(F)F)o1	Cycloheximide cs 52, Shiga inhibitor 91
CC(=O)N(CCc1cccc(C)c1)Cc1cc2ccc(C)cc2[nH]c1=O	Pf growth 96h 0.0738µM
CC(C)N(C(=O)[C@H]1C[C@H](CC(=O)NCCC2=CCCCC2)C(=O)N2CCc3c([nH]c4ccc(Cl)cc34)[C@]12C)C(C)C	none (no result: Cycloheximide cs, Shiga inhibitor, Pf growth 96h, Pf growth 48h)
C=CC[C@@H](CC(=O)N[C@H](CO)Cc1ccccc1)C(=O)NC[C@H](OC(=O)[C@@H](CC=C)Cc1ccc(F)cc1)c1ccccc1	none (no result: Cycloheximide cs, Shiga inhibitor, Pf growth 96h, Pf growth 48h)
COc1ccc(NC(=O)CSc2nc3c(oc4ccccc43)c(=O)n2Cc2ccco2)cc1Cl	none (no result: Pf growth 96h, SARS PLpro yeast, AMA1 RON2 block, Pf growth 48h)
CCOc1ccccc1Oc1coc2cc(OC(=O)N(C)C)ccc2c1=O	Cycloheximide cs 36, Shiga inhibitor 55
COc1ccc(NC(=O)c2cccnc2SC)cc1OC	none
COc1cc2c(cc1OC)C1=NC(=O)CN1C(SCc1ccccc1)=N2	Pf growth 48h 10.4µM (no result: Pf growth 96h)
COc1ccc(CCNC(=O)CC2Oc3ccc(Cl)cc3NC2=O)cc1OC (stereo not drawn)	none (no result: Pf growth 48h)
COc1ccccc1C1/C(=C(\O)c2ccc3c(c2)OCCO3)C(=O)C(=O)N1CCCn1ccnc1 (stereo not drawn)	Cycloheximide cs 31.7, Shiga inhibitor 72.5
Cn1c2c(c(=O)c3ccccc31)CCC(C)(C)O2	none
O=S(=O)(O)c1ccc2c(c1)-c1nc-2nc2[nH]c(nc3nc(nc4[nH]c(n1)c1ccc(S(=O)(=O)O)cc41)-c1ccc(S(=O)(=O)O)cc1-3)c1ccc(S(=O)(=O)O)cc21	none (no result: Pf growth 96h, SARS PLpro yeast, AMA1 RON2 block, Pf growth 48h)
COc1ccccc1NC(=S)N=Nc1c(O)[nH]c2ccc(Br)cc12	Pf growth 96h 1µM, Pf growth 48h 0.93µM
CCn1nc(C)c(CN2CCC(Oc3ccc(C(=O)N4CCCC4)cc3)CC2)c1C	Pf growth 96h inconclusive
CCOc1ccc(C2C(C#N)=C(N)N3C(=C2C#N)Sc2ccccc23)cc1 (stereo not drawn)	Cycloheximide cs 26, Shiga inhibitor 65, Pf growth 48h inconclusive
O=C(CN(C1CCCCC1)S(=O)(=O)c1ccccc1)NCc1cccnc1	Pf growth 96h 9.3µM
CC(C)(C)c1cc(Cl)ccc1OCCn1ccnc1	Pf growth 96h inconclusive, AMA1 RON2 block inconclusive, Pf growth 48h 5.9µM
CCN(CC)S(=O)(=O)c1ccc2[nH]cc(C(=O)NCCCN3CCCCC3C)c(=O)c2c1 (stereo not drawn)	Pf growth 48h 10µM (no result: Pf growth 96h)
Cc1ccc(C(O)Cn2cc([N+](=O)[O-])nc2C)cc1 (stereo not drawn)	Pf growth 48h 2.6µM
COc1cc2[nH]c(C(=O)NCC3CCCO3)cc2c(OC)c1OC (stereo not drawn)	none

Bioassay records as filed in PubChem BioAssay.
